# In PubChem BioAssay:
# “And” between values parts separate entries of the source, which are not always exact repeats. Identical values can stand only once. The source made the active and inactive calls.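 The calls were made as follows: active = inhibition at or above 50% relative to wild type and mutant plate controls; inactive = inhibition below 50%.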
# Experiment: loss of swimming-algae plug formation – whole organism, Chlamydomonas reinhardtii, WT vs cilia-less mutant, absorbance, 96-well, primary screen (AID 463189);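 also: 0% = wild type cc124 cells in DMSO and 100% = ciliumless bld1 mutant cells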
# Conditions: Chlamydomonas reinhardtii gravitaxis, OD600 absorbance, 2 days; at 10 µM; stronger effect = higher value
row,SMILES,inhibition
1,NCCc1ccc(S(=O)(=O)F)cc1,0.651% (inactive)
2,CCCN(CCC)CCc1c[nH]c2ccc(C(N)=O)cc12,-0.498% (inactive)
3,c1ccc2nc(N3CCNCC3)ccc2c1,4.23% (inactive)
4,Cc1ccc(S(=O)(=O)N[C@@H](CCCCN)C(=O)CCl)cc1,5.31% (inactive)
5,COc1cc(C[C@@H](C)N)c(OC)cc1I,-7.2% (inactive)
6,O=C(O)CC[N+](=O)[O-],2.51% (inactive)
7,c1ccc2sc(C3(N4CCCCC4)CCCCC3)cc2c1,-0.941% (inactive)
8,NC1CC1c1ccccc1 (stereo not drawn),9.58% (inactive)
9,c1ccc(C2CC2)c(OCC2=NCCN2)c1,3.8% (inactive)
10,CC(C)NC(C)Cc1ccc(I)cc1 (stereo not drawn),22.2% (inactive)
11,Cn1cnc(CCN)c1,3.08% (inactive)
12,Oc1cc2c(cc1O)[C@H]1c3ccccc3CN[C@@H]1CC2,-2.75% (inactive)
13,COc1ccc2[nH]cc(CCN)c2c1,3.77% (inactive)
14,CN(C(=O)Cc1ccc(Cl)c(Cl)c1)C(CN1CCCC1)c1cccc(OCC(=O)O)c1 (stereo not drawn),4.68% (inactive)
15,CN[C@@H](C)[C@H](O)c1ccccc1,-4.11% (inactive)
16,O=c1[nH]oc2c1CCNC2,1.51% (inactive)
17,CCCN1CCC[C@@H](c2cccc(C#N)c2)C1,9.39% (inactive)
18,C[N+]1(C)C2CCC1CC(OC(=O)c1c[nH]c3ccccc13)C2 (stereo not drawn),8.92% (inactive)
19,Cc1c(C(=O)c2cccc3ccccc23)c2cccc3c2n1[C@H](CN1CCOCC1)CO3,9.81% (inactive)

row,SMILES,inhibition
1,NC(CCCCCP(=O)(O)O)C(=O)O (stereo not drawn),-3.46% (inactive)
2,O=[N+]([O-])c1cc(O)c(O)c([N+](=O)[O-])c1,-10.8% (inactive)
3,S=C(NC1CCCCC1)N1CCC(c2cnc[nH]2)CC1,12.6% (inactive)
4,CNc1ccc2oc(C[C@H]3O[C@@]4(CC[C@H]3C)O[C@H]([C@H](C)C(=O)c3ccc[nH]3)[C@H](C)C[C@H]4C)nc2c1C(=O)O,84.5% (active)
5,NCCc1c[nH]c2ccccc12,2.92% (inactive)
6,OCc1cnc[nH]1,3.19% (inactive)
7,CC1=C[C@@H]2c3cccc4[nH]cc(c34)C[C@H]2N(C)C1,69.4% (active)
8,CCCN1CCc2cccc3c2[C@H]1Cc1ccc(O)c(O)c1-3,0.62% (inactive)
9,NNC(=O)c1ccc(O)cc1,-10.7% (inactive)
10,C[N+](C)(C)CC#CCOC(=O)Nc1cccc(Cl)c1,2.56% (inactive)
11,CCCN1CCO[C@@H]2c3cc(O)ccc3OC[C@H]21,3.37% (inactive) and -1.05% (inactive)
12,C[N+](C)(C)CC(=O)O,3.38% (inactive)
13,C[C@]12N[C@H](Cc3ccccc31)c1ccccc12,-0.308% (inactive)
14,COc1cc(C=C(C#N)C#N)cc(O)c1O,10.5% (inactive)
15,CCCC[N+]1(C)C2CC(OC(=O)[C@H](CO)c3ccccc3)CC1C1OC12 (stereo partly drawn),-7.48% (inactive)
16,NNC(N)=O,1.88% (inactive)
17,COc1ccc(CCN)cc1O,4.96% (inactive)
18,CCCN(CCC)[C@@H]1CCc2cccc(O)c2C1,-6.71% (inactive)
19,CCCN1CCc2cc(O)cc3c2[C@H]1Cc1ccc(O)c(O)c1-3,0.25% (inactive)
